This note sets out measurements from PubChem BioAssay (NCATS).

For test [1] the following is noted: Ebola virus entry assay, green fluorescence channel.
For test [2] the following is noted: Ebola virus entry assay, blue channel fluorescence.
For test [3] the following is noted: Ebola virus entry assay, green fluorescence channel. The source holds these as a separate data set.
For test [4] the following is noted: Ebola virus entry assay, ratio channel readout.
For test [5] the following is noted: Ebola virus entry assay, blue channel fluorescence. The source holds these as a separate data set.
For test [6] the following is noted: Ebola virus entry assay, ratio channel.
The conditions of test [7]: Ebola virus entry assay, blue channel fluorescence. The source holds these as a separate data set.
The conditions of test [8]: Ebola virus entry assay, reporter ratio channel; AC50: Channel type: primary unless noted; outcome: Channel type: primary unless noted.
The conditions of test [9]: Ebola virus entry cell assay, ratio channel.
For test [10] the following is noted: Ebola virus entry assay, blue channel (ratio component).
For test [11] the following is noted: Ebola virus entry reporter assay, green channel fluorescence.
Test [12] in a line: Immunotoxin (HA22) sensitization/mitigation study. Vehicle arm (PBS) (AID 1159510). Further: potency means the concentration at half of the fitted maximal effect. Particulars: cancer cells viability with PBS vehicle (HA22 study); series mostly up to 46.1 µM.
A short description of test [13]: Immunotoxin (SS1P) sensitization/mitigation study. Vehicle arm (DMEM) (AID 1159513). Further: potency means the concentration at half of the fitted maximal effect. Particulars: cell viability with vehicle (DMEM); series mostly up to 46.1 µM.
For test [14] the following is noted: Ebola virus entry assay, green channel fluorescence.
The nature of test [15]: qHTS profiling of the MIPE4 collection as inhibitors of Plasmodium falciparum (3D7) proliferation (AID 743344).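 Further: scaled between DMSO vehicle wells and 0.29 µM artemisinin as full inhibition.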 Particulars: P. falciparum 3D7 in erythrocytes, SYBR Green DNA fluorescence, 72 h; at 28.5 µM (top of the series) unless noted. A digest of the protocol: (§1)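 Parasite DNA was quantified by SYBR Green I fluorescence (ex 485, em 535 nm) after overnight lysis in saponin/Triton buffer at room temperature. Cultures at 0.3% parasitemia and 2.5% hematocrit were first exposed to compound for 72 h at 37 C; signals were normalised to artemisinin (0.29 uM) and vehicle wells.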

Test [16] in a line: qHTS profiling of the MIPE4 collection as inhibitors of Plasmodium falciparum (DD2) proliferation (AID 743345). Conditions: P. falciparum Dd2 in erythrocytes, SYBR Green DNA, 72 h; at 28.5 µM (top of the series) unless noted. In short, it runs like this:
as §1

For part of these data: Entries with a potency or affinity are not part of this list. The source made the active and inactive calls.
Wherever efficacy is given: 0% is about no effect.

For the compound `CCc1c2c(nc3ccc(OC(=O)N4CCC(N5CCCCC5)CC4)cc13)-c1cc3c(c(=O)n1C2)COC(=O)[C@]3(O)CC`, in [1], the efficacy was 45.7% (inactive). The result in test [2], in test [3], in test [4], in [7] and in [9] was inactive. Also, the AC50 is 20 µM (active) in [5], 28.2 µM (active) in test [6] and 28.2 µM (active) in [8].
For `C[C@]12C/C(=C/O)C(=O)C[C@@H]1CC[C@@H]1[C@@H]2CC[C@@]2(C)[C@H]1CC[C@]2(C)O`, in [1], the efficacy is 90.8% (inactive). Besides, the compound was called inactive in [2], in test [3], in test [4], in [5], in [7] and in test [10]. The outcome in [11] and in test [9] was inactive. Also, the AC50 in test [6] and in [8] was 14.1 µM (active) in each case.
Turning to `COc1cc2nc(N(C)CCCNC(=O)C3CCCO3)nc(N)c2cc1OC` (centres undefined), the efficacy in [1] is 46.7% (inactive). Moreover, the result in test [2], in [3], in [4], in test [6], in [7] and in [11] was inactive. Besides, in [9], the outcome was inactive. Further, the AC50 in test [5] was 39.8 µM (active); in test [8], 35.5 µM (active).
On to `CC[C@@]1(O)C(=O)OCc2c1cc1n(c2=O)Cc2cc3c(CN(C)C)c(O)ccc3nc2-1`, for which the AC50 is 31.6 µM (active) in test [1]; 7.94 µM (active) in test [3]; 7.94 µM (active) in [6]; 7.94 µM (active) in test [8]; 5.62 µM (active) in test [9]. The outcome in [2], in test [4], in test [5], in test [7] and in test [10] was inactive. For the same compound, the Potency is 0.0118 µM (active) in test [12] and 5.9 µM (active) in test [13].
`CCc1ccc(CCOc2ccc(CC3SC(=O)NC3=O)cc2)nc1` (centres undefined): the efficacy in [1] was 52.6% (inactive). For the same compound, the compound was classed as inactive in [2], in [3], in test [4], in test [5], in test [6] and in test [7]. The outcome in [8], in test [11] and in test [9] was inactive.
`O=C1Nc2ccc(Cl)cc2[C@@](C#CC2CC2)(C(F)(F)F)O1`: the efficacy in test [1] is -11.3% (inactive). The result in test [2], in test [3], in test [4], in test [14] and in test [9] was inactive. Besides, the figures for the AC50 in [5], in test [6] and in test [8] were 17.8 µM (active), 22.4 µM (active) and 22.4 µM (active), respectively. For the same compound, the Potency in [12] was 42.9 µM (active); in test [13], 48.1 µM (active).
Turning to `NC[C@H](O)c1ccc(O)c(O)c1`, the efficacy in test [1] was 112% (inactive). Further, the call in test [2], in test [3], in [4], in test [7] and in test [9] was inactive. Besides, the values for the AC50 in [5], in test [6] and in test [8] were 12.6 µM (active), 7.94 µM (active) and 7.94 µM (active), respectively.
For the compound `CN(C)CC[C@@H](c1ccc(Br)cc1)c1ccccn1`, the efficacy in [1] was 34.2% (inactive). In addition, the compound was classed as inactive in test [2], in test [3], in test [4], in [6], in [14] and in test [9]. In addition, the AC50 in [5] and in test [8] was 39.8 µM (active) in each case.
In test [15], `COc1ccc(C(CN(C)C)C2(O)CCCCC2)cc1` (centres undefined) displayed a parasite growth, % of DMSO control of 21.1%. In [16], this compound registered a parasite growth remaining, % of DMSO control (lower = more inhibition) of 58.9%. Further, the efficacy in test [1] is 55.6% (inactive). Further, the compound was called inactive in [2], in test [3], in [4], in test [6], in test [7] and in test [11]. In addition, the result in test [9] was inactive. For the same compound, the AC50 in test [5] is 35.5 µM (active); in test [8] it was 39.8 µM (active).
With `Cc1ccc(-n2[nH]c(C)c(N=Nc3cccc(-c4cccc(C(=O)O)c4)c3O)c2=O)cc1C`, the efficacy in test [1] is 128% (inactive). The call in [2], in test [3], in [4], in test [5], in test [6] and in test [7] was inactive. In addition, the result in [8], in test [10], in [11] and in test [9] was inactive.
`CN(C)[C@@H]1C(=O)C(C(N)=O)=C(O)[C@@]2(O)C(=O)C3=C(O)c4c(O)ccc(Cl)c4[C@@H](O)[C@H]3C[C@@H]12`: the efficacy in [1] was 117% (inactive). Besides, the call in [2], in test [3], in [4], in [5], in test [7] and in test [10] was inactive. In test [9], the result was inactive. The AC50 in test [6] and in [8] was 28.2 µM (active) in each case.
